# High-throughput results from PubChem.
# VP16 counter – Gal4-VP16 reporter inhibition counter-screen | Drosophila S2 Gal4-VP16 UAS-luciferase, luminescence, 20 h | Potency, µM (titrated, usually from 53.6 µM), hits mostly inhibitors | actives 3.5% (n = 310,000) | AID 2546;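 also: Gal4-VP16 expression switched on by copper sulfate through the metallothionein promoter; nearly all actives have a fitted effect of over 50% in size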
# ELG1 DNA repair – inhibitors of ELG1-dependent DNA repair in HEK293T cells. HEK293T ELG1-luciferase reporter, luminescence, 16 h; DNA damage induced by 5-fluorouridine. actives 2.3% (n = 330,000). Potency, µM (series often up to 46.1 µM), actives largely listed as inhibitors; also: nearly all actives have a fitted effect of over 55% in size
#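 DMSO vehicle served as the neutral condition. Each well held 2,000 cells given 5-fluorouridine plus compound; after 16 hr at 37 °C/5% CO2, ONE-Glo was added and luciferase measured 30 min later.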
# SW480 rereplic – DNA re-replication induction in SW480 cells | Potency, µM (highest dose often 46.1 µM), hits mostly activators | SW480 DNA re-replication, Hoechst DNA content imaging, 48 h | AID 624297 | actives 1.8% (n = 340,000); also: nearly all actives have a fitted effect of over 55% in size
#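 Hoechst fluorescence of nuclei (405 nm excitation, 500-530 nm emission) measured by plate-scanning imager after 48 hr compound exposure at 37 C; re-replication scored as increased number of nuclei with elevated intensity.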
# MCF10A rerep – induces DNA re-replication in MCF 10a normal breast cells | MCF 10A DNA re-replication, Hoechst nuclear intensity, 48 h | Potency, µM (highest dose often 46.1 µM), usual class: activators | actives 2.9% (n = 350,000); also: nearly all actives have a fitted effect of over 50% in size
# RORgamma inh – ROR gamma (mouse) transcription inhibition. P51450. Drosophila S2 Gal4-RORgamma UAS-luciferase reporter, 20 h. Potency, µM (highest dose often 53.6 µM), hits mostly inhibitors. actives 5.4% (n = 310,000). AID 2551; also: nearly all actives have a fitted effect of over 60% in size
# Target sequence (P51450 whole entry, looked up, the tested form may be a part): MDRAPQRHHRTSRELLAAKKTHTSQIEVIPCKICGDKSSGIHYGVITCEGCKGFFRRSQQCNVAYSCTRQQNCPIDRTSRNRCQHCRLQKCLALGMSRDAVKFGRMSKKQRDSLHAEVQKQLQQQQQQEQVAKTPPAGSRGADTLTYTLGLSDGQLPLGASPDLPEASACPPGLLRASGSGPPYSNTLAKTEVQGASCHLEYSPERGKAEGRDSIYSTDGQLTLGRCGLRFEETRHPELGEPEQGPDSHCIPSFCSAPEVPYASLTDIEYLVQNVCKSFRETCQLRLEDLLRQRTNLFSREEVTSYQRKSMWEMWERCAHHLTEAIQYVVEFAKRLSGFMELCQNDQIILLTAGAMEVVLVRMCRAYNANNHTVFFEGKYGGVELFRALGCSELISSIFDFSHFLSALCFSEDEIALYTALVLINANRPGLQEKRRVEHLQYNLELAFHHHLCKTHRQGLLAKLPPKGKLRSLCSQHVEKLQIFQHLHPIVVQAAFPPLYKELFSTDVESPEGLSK
#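 Luminescence from a UAS-regulated Photinus luciferase reporter in stably transfected Drosophila Schneider cells is measured; decreased signal marks ROR gamma inhibition. Fusion expression is induced by 700 uM copper sulfate for 20 hr.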
# Hits are given with their value; . = inactive; ? = inconclusive; / = no result given; [ ] = another dose, or the depositor's remark. An excerpt weighted towards active compounds, which were near 10% of everything screened. Calls follow the shape of the dose curve; as a rule, active = well fitted curve in the direction sought with a large enough effect; inconclusive = small, poorly fitted or top-dose-only effect, or another doubt; inactive = no such curve, though single readings can be large; an effect the other way counts as inactive or inconclusive.
SMILES,VP16 counter,ELG1 DNA repair,SW480 rereplic,MCF10A rerep,RORgamma inh
CC(C)(CNS(=O)(=O)c1ccc2ccccc2c1)N1CCOCC1,/,.,.,.,/
Cn1c(=O)n(Cc2ccccc2)c(=O)c2c1nc1n2CCCN1Cc1ccccc1,.,.,.,.,.
CC(C)(C)OC(=O)N[C@@H](Cc1ccccc1)C(=O)N1CCC(C(=O)N[C@@H](Cc2c[nH]c3ccccc23)C(=O)O)CC1,.,.,.,.,.
O=C(NCCC1CCCCN1S(=O)(=O)c1ccccc1)C(=O)NCc1cccnc1 (stereo not given),/,.,.,.,/
Cc1cc(CN(C)C(=O)c2cc(COc3ccc4ncccc4c3)on2)on1,3.16µM,?,.,.,7.94µM
NS(=O)(=O)c1ccc(NC(=S)NCc2cccs2)cc1,.,.,.,.,.
CCOC(=O)C/C(C)=N/NC(=O)C1CC1(c1ccccc1)c1ccccc1 (stereo not given),?,.,.,?,10µM
CN(CCC#N)C(=S)Nc1ccc(S(=O)(=O)N2CCOCC2)cc1,.,.,.,.,.
FC(F)(F)c1ccc(/C=N/n2c(COc3ccccc3)n[nH]c2=S)cc1,.,.,.,.,?
Oc1c(Cl)cc(Cl)cc1/C=C/c1ccc2cccc(O)c2n1,7.1µM,23µM,12µM,6.5µM,2.5µM
O=C(NC(=S)Nc1ccc2c(c1)OCCO2)c1cccc2ccccc12,?,?,.,.,10µM
Cc1ccc(NC(=O)CN(C)CC(=O)Nc2sc3c(c2C(N)=O)CCC3)cc1,?,?,.,.,16µM
CC1(C)Cc2nc3sc4c(=O)n(CC(N)=O)cnc4c3cc2CO1,.,?,.,.,.
Cc1nn(C)cc1[C@@H]1C[C@H]2CN(Cc3cccc(Cl)c3)C(=O)[C@]23CCCN13,.,.,.,.,.
COc1ccccc1NS(=O)(=O)c1cc(NC(=O)C2CCCO2)ccc1C (stereo not given),/,.,.,.,/
NC(=O)c1ccc(N2CCCCCC2)c([N+](=O)[O-])c1,.,.,.,.,.
COc1cccc(Cn2c(N)c(C#N)c3nc4ccccc4nc32)c1OC,.,.,?,?,.
CC(C)(C)OC(=O)NC(Cc1ccccc1)C(=O)N1CCCC1C(=O)O (stereo not given),.,.,.,.,.
CCOC(=O)c1[nH]c(C)c(C(=O)OCC(=O)NCc2ccc(OC)c(OC)c2)c1C,/,11.2µM,.,.,/
C=CCNC(=S)N/N=C/c1ccc(-c2ccc(Br)cc2)o1,0.4µM,.,?,.,0.35µM
C/C(=N\NC(=O)C(c1ccccc1)c1ccccc1)c1ccccn1,1.6µM,.,.,?,0.63µM
COc1cccc(NC(=S)Nc2ccc(Br)cc2Cl)c1,.,.,.,.,.
O=C(NC1CCN(Cc2ccc(Cl)cc2)CC1)c1cn(-c2ccccc2)nc1-c1cccnc1,/,.,.,20.6µM,/
O=C(Nc1nc2ccccc2s1)c1ccc(N2CCCCC2)c([N+](=O)[O-])c1,?,?,.,.,10µM
O=C(CNC(=O)c1cccc(Br)c1)N/N=C/c1cccs1,.,.,?,.,?
SMILES,VP16 counter,ELG1 DNA repair,SW480 rereplic,MCF10A rerep,RORgamma inh
O=C(c1cccc(F)c1)N1CCN(Cc2ccc3c(c2)OCO3)CC1,.,.,.,.,.
CCOC(=O)N1CCN(C(=O)c2ccc3c(=O)n(Cc4ccc(OC)cc4)c(=S)[nH]c3c2)CC1,?,13µM,.,.,.
Cn1c2c(c(=O)[nH]c1=O)C(c1cccc(O)c1)C1=C(N2)c2ccccc2C1=O (stereo not given),.,?,10µM,?,.
O=C(NCC1CCCO1)C(=O)N/N=C/c1ccc(O)c(Cl)c1 (stereo not given),.,.,.,.,.
Cc1ccc(C)c(NC(=O)COC(=O)c2cccc3c2C(=O)c2ccccc2C3=O)c1,.,23µM,13µM,.,.
C[C@H](CO)N1C[C@H](C)[C@@H](CN(C)C(=O)NC2CCCCC2)Oc2ccc(NS(C)(=O)=O)cc2C1=O,/,?,.,.,/
CCOC(=O)c1c(NC(=O)CSc2nnc(-c3ccccc3)o2)sc(C(C)=O)c1C,.,?,.,.,.
C/C(=N\NC(=O)CSCc1ccc([N+](=O)[O-])cc1)c1ccccc1,.,?,.,.,?
COc1ccc(N/N=C(\C#N)C(=N)SCc2ccccc2)cc1,16µM,?,.,?,?
CC(=O)Nc1ccccc1NC(=O)c1cc(C)ccc1C,.[10 µM],.,.,.,.
CNc1nc2ccccc2n1/N=C/c1cccc(OC)c1OC,.,?,.,.,13µM
COc1cccc(CN(C)Cc2nc3cc(C(F)(F)F)ccc3c(=O)[nH]2)c1,.,?,.,.,2µM
CCn1c(=O)c(=O)[nH]c2cc(C(=O)N3CCN(Cc4ccc5c(c4)OCO5)CC3)ccc21,.,.,.,5.2µM,.
COc1cc2c(c(OC)c1OC)C(c1ccccc1C)CC(=O)O2 (stereo not given),.,?,?,.,.
O=C(c1ccc2c(=O)n(CCc3ccccc3)c(=O)[nH]c2c1)N1CCN(c2ccccc2)CC1,.,.,.,.,.
CC(C)(C)[C@@H]1CCC(=O)N(CC[C@H](N=[N+]=[N-])c2ccccc2)CC1,.,?,.,20.6µM,?
CN(CC(=O)Nc1cccc(F)c1)C(=O)c1cccc(S(=O)(=O)N2CC3(C)CC2CC(C)(C)C3)c1 (stereo not given),/,.,.,?,/
CCn1nc([N+](=O)[O-])c(C(C#N)c2nc3ccccc3n2C)c(Cl)c1=O (stereo not given),.,.,.,?,.
CC(=O)Nc1cccc(/C(C)=N/NC(=O)c2ccc(O)cc2)c1,?,.,.,.,11µM
CCS(=O)(=O)c1nnnn1-c1ccccc1S(C)(=O)=O,?,15µM,?,?,?
CCOC(=O)COc1ccc2ccccc2c1/C=C/[N+](=O)[O-],6.3µM,?,?,?,13µM
O=C(Nc1nc2ccccc2n1CCN1CCCCC1)c1ccco1,?,.,?,.,.[10 µM]
COc1ccc(C(=O)CC2(C(=O)O)CCCCC2)cc1,.,.,.,.,.
Cc1nc(N2CCCCC2)c2ccsc2n1,.,?,.,.,.
C=C(C)Cn1c(=O)c2c(nc3n2CCCN3CCc2ccccc2)n(C)c1=O,.,16µM,.,.,.
SMILES,VP16 counter,ELG1 DNA repair,SW480 rereplic,MCF10A rerep,RORgamma inh
Cn1cnnc1SCC(=O)Nc1ccc(OC(F)F)cc1,.,.,.,.,.
O=C(O)c1ccccc1Nc1ccc(CCc2ccc(Cl)c(Cl)c2)cc1,.,/,/,/,.
COc1ccc(O)c(-c2c(-c3ccc(Cl)cc3)n[nH]c2C)c1,.,?,?,.,?
Cn1ncc([N+](=O)[O-])c1C(=O)Nc1cccc2ccccc12,.,.,.,.,.
Cc1cc(N2C(=O)C(O)=C(C(=O)c3cc4ccccc4o3)C2c2ccc(OC(C)C)cc2)no1 (stereo not given),?,.,.,?,.
C=C(C)CNC(=S)NNC(=O)c1ccco1,5µM,.,1.8µM,16µM,3.5µM
COc1ccccc1Nc1nc(-c2c(C)[nH]c3ccccc23)cs1,.,?,10µM,5.8µM,.
O=c1[nH]c2ccc(Cl)cc2c(=O)n1Cc1ccco1,?,.,.,.,?
Nc1c(S(=O)(=O)c2cccs2)c2nc3ccccc3nc2n1Cc1ccccc1,.,?,.,.[0.0737 µM],.
